The source of these data is the supplement of paper PMC6763611.

For the assay, the system named is Plasmodium falciparum NF54. In words: growth inhibition relative to untreated control; higher = more inhibition. The conditions noted are these: 72 h. The method, boiled down:
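Ring-stage P. falciparum NF54 parasites at 1% hematocrit and 1% parasitemia were dispensed at 100 μL/well into dark 96-well half-area plates and given a single dose of test compound at 5 μM or 1 μM for 72 h at 37 °C. Incubation took place in minimal RPMI, either alone or supplemented with the chorismate end-products folate (2.2 μM), pABA (7.3 μM), pHBA (7.3 μM), tyrosine (111 μM), phenylalanine (90 μM) and tryptophan. Growth inhibition was determined with SYBR Green relative to untreated wells, using uninfected erythrocytes for background.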

[1] abbreviates: 1 µM, MM + chorismate end-products (CM screening medium).
Setting [2] is: 5 µM, MM + chorismate end-products (CM screening medium).

In the case of `O=C(NCCN1CCCC1)c1cc(NCCCCN2CCC(F)(F)CC2)nc2ccc(Cl)cc12`, the growth inhibition under setting [1] stood at 100%; the growth inhibition (1 µM, minimal medium (MM)) was 98.4%; the growth inhibition under setting [2] amounted to 90.7%; the growth inhibition (5 µM, minimal medium (MM)) amounted to 96.9%.

`Cc1ccc2oc(-c3cc(NC(=O)Cc4ccccc4)ccc3Cl)nc2c1`: the growth inhibition by setting is: under setting [1], under 0%; (1 µM, minimal medium (MM)) 6.84%; under setting [2], 26.4%; (5 µM, minimal medium (MM)) under 0%.

In the case of `CC(C(=O)Nc1ccc2oc(-c3ccncc3)nc2c1)c1ccccc1` (stereo not drawn), the growth inhibition under setting [1] stood at 14.6%; the growth inhibition (1 µM, minimal medium (MM)) is under 0%; the growth inhibition under setting [2] was under 0%; the growth inhibition (5 µM, minimal medium (MM)) is under 0%.

`CC[C@@H](CO)NCCN[C@@H](CC)CO`: the growth inhibition was 12.3% under setting [1]; 28.8% (1 µM, minimal medium (MM)); 0.997% under setting [2]; 3.8% (5 µM, minimal medium (MM)).

`CNCCC(Oc1ccc(C(F)(F)F)cc1)c1ccccc1` (stereo not drawn): the growth inhibition by setting is: under setting [1], 10.2%; (1 µM, minimal medium (MM)) under 0%; under setting [2], under 0%; (5 µM, minimal medium (MM)) 2.19%.

Regarding `COc1ccc(C2(C(=O)Nc3ccc(Br)cc3)CCCC2)cc1`, the growth inhibition by setting is: under setting [1], 15.3%; (1 µM, minimal medium (MM)) 2.06%; under setting [2], under 0%; (5 µM, minimal medium (MM)) 2.98%.

Consider `CC(=O)Nc1ccc(-c2noc(CC3CCCN(Cc4cccc(F)c4C)C3)n2)cc1` (stereo not drawn), for which the growth inhibition under setting [1] turned out to be 25.8%; the growth inhibition (1 µM, minimal medium (MM)) was under 0%; the growth inhibition under setting [2] is 93.6%; the growth inhibition (5 µM, minimal medium (MM)) is 82%.

As for `FC(F)(F)c1cnc(Sc2nnc(-c3ccncc3)o2)c(Cl)c1`, the growth inhibition under setting [1] was found to be 53%; the growth inhibition (1 µM, minimal medium (MM)) turned out to be 61.3%; the growth inhibition under setting [2] was found to be 64%; the growth inhibition (5 µM, minimal medium (MM)) was under 0%.

For `CO[C@H]1/C=C\O[C@@]2(C)Oc3c(C)c(O)c4c(O)c(/c(=C/NN5CCN(C)CC5)c(O)c4c3C2=O)=N\C(=O)/C(C)=C\C=C/[C@H](C)[C@H](O)[C@@H](C)[C@@H](O)[C@@H](C)[C@H](OC(C)=O)[C@@H]1C`, the growth inhibition reads like this: under setting [1], 35.5%; (1 µM, minimal medium (MM)) 38.2%; under setting [2], over 100%; (5 µM, minimal medium (MM)) 97.2%.

Take `CCCCc1ccc(C(=O)Nc2nccc3ccccc23)nc1`: the growth inhibition under setting [1] was found to be 6.6%; the growth inhibition (1 µM, minimal medium (MM)) was under 0%; the growth inhibition under setting [2] stood at 11.6%; the growth inhibition (5 µM, minimal medium (MM)) came to 18.4%.

Take `Cc1ccc(NC(=O)c2cc(S(=O)(=O)NC(C)(C)C)ccc2C)nc1`: the growth inhibition is, setting by setting: under setting [1], 70.6%; (1 µM, minimal medium (MM)) 52.9%; under setting [2], 93%; (5 µM, minimal medium (MM)) 94.5%.

Take `CNC(=O)C1Cc2c([nH]c3cc(Cl)ccc23)C2(CCN(CCc3ccccc3)CC2)N1` (stereo not drawn): the growth inhibition reads like this: under setting [1], 87%; (1 µM, minimal medium (MM)) over 100%; under setting [2], 92.8%; (5 µM, minimal medium (MM)) 94.4%.

Turning to `COc1ccc(C2=NN(C3CCCCCC3)C(=O)C2(C)C)cc1OCCCCOc1ccc(-c2nn[nH]n2)cc1`, the growth inhibition reads like this: under setting [1], 36.5%; (1 µM, minimal medium (MM)) 34.6%; under setting [2], 47.2%; (5 µM, minimal medium (MM)) 46.8%.

On to `COc1cc(C2=NCCN2)cc2cc(-c3ccc(C4=NCCN4)cc3)oc12`, for which the growth inhibition is, setting by setting: under setting [1], 78%; (1 µM, minimal medium (MM)) over 100%; under setting [2], 98.4%; (5 µM, minimal medium (MM)) 100%.

For the molecule `CC(C)C(C(=O)Nc1ccc(S(=O)(=O)N(C)C)cc1)c1ccc(Cl)cc1` (stereo not drawn), the growth inhibition reads like this: under setting [1], 96.6%; (1 µM, minimal medium (MM)) 94.8%; under setting [2], 98.6%; (5 µM, minimal medium (MM)) 90.3%.

Consider `COC(=O)Nc1nc2cc(C(=O)c3ccccc3)ccc2[nH]1`, for which the growth inhibition is, setting by setting: under setting [1], 12%; (1 µM, minimal medium (MM)) under 0%; under setting [2], 5.63%; (5 µM, minimal medium (MM)) under 0%.

Consider `CC(=O)N(CCN(C(=O)c1ccc(F)cc1)c1ccccc1)c1ccccc1`, for which the growth inhibition runs as follows: under setting [1], under 0%; (1 µM, minimal medium (MM)) under 0%; under setting [2], 20.2%; (5 µM, minimal medium (MM)) under 0%.

As to `NC(=O)c1cc(-c2ccsc2)ccc1OCCOc1ccccc1`, the growth inhibition under setting [1] was 18.1%; the growth inhibition (1 µM, minimal medium (MM)) worked out at 9.01%; the growth inhibition under setting [2] came out at 4.73%; the growth inhibition (5 µM, minimal medium (MM)) was under 0%.

In the case of `Cc1nc(-c2ccccn2)nc(N(C)CCc2ccccc2)c1Cl`, the growth inhibition reads like this: under setting [1], 31.5%; (1 µM, minimal medium (MM)) 23.4%; under setting [2], 82.9%; (5 µM, minimal medium (MM)) 83.8%.

For `COc1ccc(S(=O)(=O)Nc2ccc(CN3CCN(C(=O)c4cccc(C#N)c4)CC3)cc2)cc1`, the growth inhibition under setting [1] was 0.529%; the growth inhibition (1 µM, minimal medium (MM)) was under 0%; the growth inhibition under setting [2] amounted to 41.6%; the growth inhibition (5 µM, minimal medium (MM)) was 13.7%.

Take `Nc1ncnc2[nH]nc(Cc3cccc4ccccc34)c12`: the growth inhibition is, setting by setting: under setting [1], 12.3%; (1 µM, minimal medium (MM)) 22.2%; under setting [2], under 0%; (5 µM, minimal medium (MM)) under 0%.

On to `O=C(C1CCN(c2nnnn2-c2ccccc2)CC1)N1CCc2ccccc2C1`, for which the growth inhibition is 43.4% under setting [1]; 33% (1 µM, minimal medium (MM)); under 0% under setting [2]; under 0% (5 µM, minimal medium (MM)).

As to `COc1ccc(-c2cnc3cnc(-c4cccc(OC(C)C)c4)cn23)cc1`, the growth inhibition under setting [1] came to 36.4%; the growth inhibition (1 µM, minimal medium (MM)) stood at 34.1%; the growth inhibition under setting [2] was under 0%; the growth inhibition (5 µM, minimal medium (MM)) was 8.04%.

Take `O=C(C1CCCCC1)N1CC(=O)N2CCc3ccccc3C2C1` (stereo not drawn): the growth inhibition was under 0% under setting [1]; 15.5% (1 µM, minimal medium (MM)); 0.306% under setting [2]; under 0% (5 µM, minimal medium (MM)).

`Cc1cc(C)n2nc(C(=O)Nc3cc(C(F)(F)F)ccc3N3CCOCC3)nc2n1`: the growth inhibition turned out to be 82.6% under setting [1]; 77.1% (1 µM, minimal medium (MM)); 75.9% under setting [2]; 68.5% (5 µM, minimal medium (MM)).

Consider `O=C(NCCc1ccn(-c2ccccc2)n1)C1CCCCC1`, for which the growth inhibition under setting [1] was 13.1%; the growth inhibition (1 µM, minimal medium (MM)) is 20.1%; the growth inhibition under setting [2] was under 0%; the growth inhibition (5 µM, minimal medium (MM)) worked out at 3.27%.

Take `COc1ccc(-c2onc(C(F)(F)F)c2-c2ccc(Cl)cc2)c(O)c1`: the growth inhibition worked out at 94% under setting [1]; 94.8% (1 µM, minimal medium (MM)); 98.9% under setting [2]; 97.5% (5 µM, minimal medium (MM)).

As for `COc1ccc(C(=N)N)cc1-c1cn(-c2ccc(C(=N)N)cc2)nn1`, the growth inhibition is 65.6% under setting [1]; 53.6% (1 µM, minimal medium (MM)); 47.8% under setting [2]; 39.2% (5 µM, minimal medium (MM)).

With `CC1=Nc2ccc(Cl)cc2C(O)(c2ccc(C)cc2)N1CCN1CCCCC1` (stereo not drawn), the growth inhibition runs as follows: under setting [1], 99.9%; (1 µM, minimal medium (MM)) over 100%; under setting [2], over 100%; (5 µM, minimal medium (MM)) 86.9%.

In the case of `O=C(Nc1ccc(N2CCNCC2)cc1)c1ccn2ncc(-c3cccc(Cl)c3)c2n1`, the growth inhibition under setting [1] was over 100%; the growth inhibition (1 µM, minimal medium (MM)) is over 100%; the growth inhibition under setting [2] was over 100%; the growth inhibition (5 µM, minimal medium (MM)) was 99.8%.

In the case of `N#Cc1ccc(-c2cnc(N)c(-c3ccc(C(N)=O)cc3)n2)cc1`, the growth inhibition runs as follows: under setting [1], 99.3%; (1 µM, minimal medium (MM)) over 100%; under setting [2], over 100%; (5 µM, minimal medium (MM)) 89.9%.

As to `CC(=O)N1CCN(c2ccc(Oc3ccc(Cl)cc3O)cc2)CC1`, the growth inhibition reads like this: under setting [1], 48.6%; (1 µM, minimal medium (MM)) 13.5%; under setting [2], under 0%; (5 µM, minimal medium (MM)) under 0%.
